Data from PubChem BioAssay (NCATS).
Inconclusive results are not listed. Where a call stands in place of a potency, no number is given. Calls of active or inactive are those of the source. Calls come from the whole dose curve; as a rule, active = well fitted inhibition curve with a large enough effect; inconclusive = small, poorly fitted or top-dose-only effect, or effect the other way; inactive = flat fitted curve, though single readings scatter.

biological target: ATP-dependent 6-phosphofructokinase (Trypanosoma brucei brucei) (UniProt O15648); assay: qHTS Assay to Find Inhibitors of T. brucei phosphofructokinase: hit validation (AID 492961);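 note: luminescence reports ADP formed as PFK phosphorylates fructose-6-phosphate with ATP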; conditions: T. brucei PFK, ADP-Glo luminescence; series mostly up to 51.4 µM
How it was run: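 In this biochemical qHTS validation, titrated compounds were tested against 1.25 nM PFK with 0.1 mM ATP and 0.5 mM F6P. Percent activity came from controls lacking or containing enzyme.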

ATP-dependent 6-phosphofructokinase (Trypanosoma brucei brucei), sequence (O15648 whole entry, looked up): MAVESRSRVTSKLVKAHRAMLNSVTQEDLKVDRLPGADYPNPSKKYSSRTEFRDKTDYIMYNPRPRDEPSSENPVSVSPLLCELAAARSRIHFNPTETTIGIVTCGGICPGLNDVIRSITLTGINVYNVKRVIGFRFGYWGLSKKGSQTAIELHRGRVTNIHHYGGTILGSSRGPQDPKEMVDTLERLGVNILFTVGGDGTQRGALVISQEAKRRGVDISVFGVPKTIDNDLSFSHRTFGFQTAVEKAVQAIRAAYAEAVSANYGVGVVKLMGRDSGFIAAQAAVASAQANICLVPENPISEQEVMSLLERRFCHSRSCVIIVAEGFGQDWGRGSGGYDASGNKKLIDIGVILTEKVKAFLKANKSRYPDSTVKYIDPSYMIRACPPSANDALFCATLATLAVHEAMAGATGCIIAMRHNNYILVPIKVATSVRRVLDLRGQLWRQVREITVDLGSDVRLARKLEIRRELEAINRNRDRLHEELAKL

Structure (SMILES) | Potency
CCC(CC)(CC(=O)Nc1cccc(/C=C/c2nc(C3CCC3)cs2)c1)C(=O)O | inactive
CCCCCN=C(N)N/N=C/c1c[nH]c2ccc(OC)cc12 | inactive
CCN(CC)CCNC(=O)COc1ccc(OC)cc1 | inactive
CCNC(=O)/C=C/c1cccc(Br)c1 | inactive
Cc1cccc(C)c1NC(=O)CN1CCCC1 | inactive
CCOC(=O)c1c(N)sc2c1CCN(Cc1ccccc1)C2 | inactive
COc1ccc2c(c1)c1c3n2CCN(C)C3=NCC1 | inactive
O=C(O)CCC(=O)Nc1ccc(S(=O)(=O)Nc2nccs2)cc1 | inactive
CC(=O)OC[C@H]1O[C@@H](n2ncc(=O)[nH]c2=O)[C@H](OC(C)=O)[C@@H]1OC(C)=O | inactive
C[N+]1(C)CCC(=C(c2ccccc2)c2ccccc2)CC1 | inactive
CC(C)=CCOc1ccc(/C=C/C(=O)c2ccc(OCC=C(C)C)cc2OCC(=O)O)cc1 | inactive
Nc1ccc(C(=O)NCC(=O)O)cc1 | inactive
NC(=O)C1(N2CCCCC2)CCN(CCCC(=O)c2ccc(F)cc2)CC1 | inactive
CCCCCCCCCCCCCC[N+](C)(C)Cc1ccccc1 | inactive
CCc1oc2ccccc2c1C(=O)c1cc(Br)c(O)c(Br)c1 | inactive
COc1ccc(-c2cc(C(F)F)nn2-c2ccc(S(N)(=O)=O)cc2)cc1F | inactive
CC(=O)OCC(=O)[C@H]1CC[C@H]2[C@@H]3CCC4=CC(=O)CC[C@]4(C)[C@H]3CC[C@]12C | inactive
O=C(CN1CCN(Cc2ccc3c(c2)OCO3)CC1)N1c2ccccc2Sc2ccccc21 | inactive

Structure (SMILES) | Potency
CCCCN=C(N)N=C(N)N | inactive
COc1ccc(CCN(C)CCCN2CCc3cc(OC)c(OC)cc3CC2=O)cc1OC | inactive
CC(=O)NCCCCCC(=O)O | inactive
NC(=S)N/N=C/c1cccnc1 | inactive
Oc1c(Cl)cc(Cl)c(Cl)c1Cc1c(O)c(Cl)cc(Cl)c1Cl | inactive
Cc1ccc2c(Br)cc(Br)c(O)c2n1 | inactive
COc1cc([C@H]2Oc3cc([C@H]4Oc5cc(O)cc(O)c5C(=O)[C@@H]4O)ccc3O[C@@H]2CO)ccc1O | inactive
NC1CCN(c2nc3c(cc2F)c(=O)c(C(=O)O)cn3-c2ccc(F)cc2F)C1 (stereo unspecified) | inactive
CN1CCN(CCC(=O)N2c3ccccc3Sc3ccc(C(F)(F)F)cc32)CC1 | inactive
CN(C)CCC[C@@]1(c2ccc(F)cc2)OCc2cc(C#N)ccc21 | inactive
NS(=O)(=O)Cc1noc2ccccc12 | inactive
Cc1nc(-c2ccc(Cl)cc2)oc1COC(C)(C)C(=O)O | inactive
C=C[C@@]1(C)CC(=O)[C@]2(O)[C@@]3(C)[C@@H](O)CCC(C)(C)[C@@H]3[C@H](O)[C@H](OC(C)=O)[C@@]2(C)O1 | inactive
OC1C(O)C(O)C(O)C(O)C1O (stereo unspecified) | inactive
CC(=O)Nc1ccc(S(=O)(=O)Nc2ccc([N+](=O)[O-])cc2)cc1 | inactive
CCOCCn1c(N2CCCN(C)CC2)nc2ccccc21 | inactive
CC(C)(C)NC[C@H](O)COc1cccc2c1CCCC2=O | inactive
CN(CCCN1c2ccccc2CCc2ccccc21)CC(=O)c1ccc(Cl)cc1 | inactive
